These results are taken from PubChem BioAssay (NCI).

SMILES strings stand for the structures. Compounds without any hit were thinned out: in the full panel of roughly 83,000, 20% have a hit.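 Growth was measured after 48 h exposure to one concentration of compound in 96-well plates. Values under 10 count as active.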 Values without a mark were called inactive. The source made the active and inactive calls.

Common to all, as to assay: NCI-60 one-dose screen, 48 h (100 = growth as untreated, 0 = no growth, -100 = all killed)
What all share (details): 10 µM unless noted

Assay [1] has as its system SR leukemia.
Assay [2] deals with RPMI-8226 leukemia.
Assay [3] relates to OVCAR-8 ovarian.
Assay [4] deals with OVCAR-5 ovarian.
Assay [5] deals with OVCAR-4 ovarian.
The test system of assay [6] is SK-OV-3 ovarian.
Assay [7] deals with IGROV1 ovarian.
The test system of assay [8] is OVCAR-3 ovarian.
Assay [9] relates to HS 578T breast.
Assay [10] relates to NCI/ADR-RES ovarian.
The subject of assay [11] is T-47D breast.
Assay [12] has as its system BT-549 breast.
Assay [13] concerns MDA-MB-435 melanoma.
Assay [14] relates to SW-620 colon.
The test system of assay [15] is MCF7 breast.
Assay [16] has as its system HCT-116 colon.
Assay [17] concerns HCC-2998 colon.
Assay [18] deals with KM12 colon.

For `C=C1CC2(OC1=O)C(=O)N(CCCCCCCN1C(=O)C3(CC(=C)C(=O)O3)c3ccccc31)c1ccccc12` (centres undefined), the growth in assay [1] is 3.28% (active); in assay [2], -28.1% (active); in assay [3], 9.09% (active); in [4], 45.1%; in assay [5] it was 10.2%; in [6], 112%. Also, the growth is 10.5% in assay [7]; 3.44% (active) in assay [8]; 62.3% in assay [9]; 32.6% in [10]; 22.5% in [11]; 35.2% in assay [12]. Also, the growth in assay [13] is 6.35% (active); in [14], -49.8% (active); in assay [15], -4.01% (active); in [16], -21.8% (active); in assay [17], 82.5%; in [18] it was 73.6%.

With `COc1cnc2c(c1)C(=O)c1c-2n(CCCN2CCN(C)CC2)c(=O)c2cc([N+](=O)[O-])ccc12`, the growth in assay [1] is -23.6% (active); in assay [2], -41.6% (active); in [3] it was -21.9% (active); in assay [4], 111%; in assay [5], -81.7% (active); in assay [6], 86.6%. The growth is -55.2% (active) in [7]; -84.6% (active) in assay [8]; 94.8% in assay [9]; -2.68% (active) in assay [10]; -57.2% (active) in assay [11]; -54.6% (active) in [12]. For the same compound, the growth in assay [13] was -93.8% (active); in [14], -73% (active); in assay [15] it was -40.1% (active); in assay [16], -83.8% (active); in assay [17], 95.1%; in assay [18], -29% (active).

As to `Oc1ccc2c(=S)cc(-c3ccc(Br)cc3)oc2c1O`, the growth is 1.21% (active) in [1]; -8.44% (active) in [2]; -6.62% (active) in [3]; 67.9% in [4]; -1.04% (active) in assay [5]; 62.3% in [6]. Moreover, the growth in assay [7] was 19%; in assay [8] it was -21.7% (active); in [9], 84%; in assay [10], -8.87% (active); in [11], 2.92% (active); in [12], 44.6%. In addition, the growth in assay [13] is 23.3%; in [14], 5.25% (active); in assay [15], -31.9% (active); in [16], -22% (active); in [17] it was 73.8%; in assay [18], 12.9%.

Regarding `CN(CC(=O)N(Cc1ccc(C2CCCCC2)cc1)c1ccc(C(=O)NO)cc1)S(=O)(=O)c1c(F)c(F)c(F)c(F)c1F`, the growth in assay [1] is -4.55% (active); in assay [2], 62.8%; in assay [3] it was 49.8%; in [4], 104%; in assay [5], 84.4%; in assay [6] it was 111%. Moreover, the growth in [7] was 28.6%; in assay [8], 81.7%; in assay [9] it was 91.6%; in [10] it was 90.2%; in assay [11], 11.2%; in assay [12] it was 93%. Moreover, the growth in assay [13] is 99.1%; in assay [14], 20.1%; in assay [15], 24.9%; in assay [16], 75.6%; in [17], 84.2%; in assay [18] it was 99.4%.

As to `CSc1ncnc2c1ncn2C1CCCO1` (centres undefined), the growth in [1] is 113%; in assay [2], 104%; in assay [3] it was 109%; in assay [4], 98.3%; in assay [5] it was 95.1%; in assay [6], 104%. Further, the growth was 120% in [7]; 120% in assay [8]; 103% in assay [9]; 101% in assay [10]; 107% in assay [11]; 102% in assay [12]. The growth is 101% in assay [13]; 116% in assay [14]; 104% in assay [15]; 101% in [16]; 113% in [17]; 110% in assay [18].

`COc1ccc(CCN2CCCn3c2nc2ccccc2c3=O)cc1`: the growth in assay [1] was 24.8%; in assay [2], 29.9%; in [3] it was 28.8%; in assay [4] it was 41.6%; in assay [5], 41.9%; in assay [6], 53.7%. In addition, the growth was 40.3% in assay [7]; -4.64% (active) in assay [8]; 38.9% in [9]; 14.7% in [10]; 80.8% in assay [11]; 29.5% in [12]. For the same compound, the growth in assay [13] was -15.2% (active); in [14], 27%; in [15] it was 16.8%; in [16], 14.3%; in [17] it was 8.36% (active); in assay [18], 14.7%.

With `C[C@@H]1CCC2=C(CCC[C@]2(C)C(=O)O)[C@@]1(C)CCc1ccoc1`, the growth in [1] is 97.6%; in [2], 92.9%; in assay [3], 94.2%; in assay [4], 112%; in [5] it was 109%; in assay [6], 99.1%. The growth was 99.8% in [7]; 101% in assay [8]; 88% in assay [9]; 98.7% in assay [10]; 94.9% in [11]; 117% in [12]. The growth in [13] was 107%; in [14], 98.8%; in assay [15], 96.7%; in assay [16] it was 96%; in assay [17], 87.6%; in assay [18], 97.7%.

Turning to `Nc1nc2ccc(-c3nc4ccc5[nH]ncc5c4c4c3CCC4)cc2s1`, the growth in assay [1] was 20.7%; in [2], -49% (active); in assay [3], 28.6%; in assay [4], 47.6%; in assay [5] it was 19.3%; in assay [6], -21.7% (active). For the same compound, the growth was 21.4% in assay [7]; 39.4% in assay [8]; 7.12% (active) in assay [9]; 27.8% in [10]; 31.2% in assay [11]; 47.1% in assay [12]. In addition, the growth in assay [13] is -35.5% (active); in [14] it was 6.95% (active); in assay [15], 13%; in assay [16], 15.9%; in [17] it was 50.9%; in [18], 25.1%.
